Records with an inconclusive call do not appear. A call without a number means that no potency is given here. Unmarked numbers belong to inactive results. Active and inactive are the calls of the source. Calls come from the whole dose curve; as a rule, active = well fitted curve in the direction sought with a large enough effect; inconclusive = small, poorly fitted or top-dose-only effect, or another doubt; inactive = no such curve, though single readings can be large; an effect the other way counts as inactive or inconclusive.
What follows are compounds tested against Cellular tumor antigen p53 (Homo sapiens) (UniProt P04637) (assay: Primary qHTS for small molecule compounds that upregulate eGFP-tagged delta133p53alpha (in N-terminal) cells. (AID 2060322;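 note: cells pre-induced with doxycycline then dosed without doxycycline; nearly all actives have a fitted effect of over 75% in size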)). Settings: NCI-H358 eGFP-delta133p53alpha fluorescence, 24 h; activation: stronger effect = higher value.
Outline: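 NCI-H358 cells pre-induced 24 h with 10 ng/ml doxycycline for eGFP-delta133p53alpha, plated dox-free and exposed 24 h at 37C to titrated compounds. Fixed, Hoechst-stained; gated GFP peak intensity by laser scanning cytometry, normalized to DMSO (0%) and 57.5 uM 5-azacytidine (100%).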

Sequence of Cellular tumor antigen p53 (Homo sapiens) (P04637 whole entry, looked up): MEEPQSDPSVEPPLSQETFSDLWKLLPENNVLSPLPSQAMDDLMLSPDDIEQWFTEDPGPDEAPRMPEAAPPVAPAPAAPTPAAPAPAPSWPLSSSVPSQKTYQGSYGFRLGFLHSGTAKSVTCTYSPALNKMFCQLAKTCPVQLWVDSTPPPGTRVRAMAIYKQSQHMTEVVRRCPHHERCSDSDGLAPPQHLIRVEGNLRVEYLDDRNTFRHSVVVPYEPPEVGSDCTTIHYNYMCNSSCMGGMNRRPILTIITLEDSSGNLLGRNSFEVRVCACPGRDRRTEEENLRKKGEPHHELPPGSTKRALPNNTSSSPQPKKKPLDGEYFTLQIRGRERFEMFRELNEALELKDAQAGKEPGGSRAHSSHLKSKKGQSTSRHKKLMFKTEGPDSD

Row | SMILES | activation
1 | CC(C)S(=O)(=O)NC[C@H](C)c1ccc(NC(=O)c2cc(F)cc(F)c2)cc1 | -15%
2 | N[C@H]1CN(c2c(F)cc3c(=O)c(C(=O)O)cn(C4C[C@@H]4F)c3c2Cl)CC12CC2 (stereo partly specified) | -26%
3 | CC(O)(CC(=O)O)CC(=O)OCc1ccc(O[C@@H]2O[C@H](CO)[C@@H](O)[C@H](O)[C@H]2O)cc1 (stereo partly specified) | -13.7%
4 | CC1(C)CC[C@]2(C(=O)O)CC[C@]3(C)C(=CCC4[C@@]5(C)CC[C@H](O[C@@H]6O[C@H](CO)[C@@H](O)[C@H](O)[C@H]6O[C@@H]6O[C@H](CO)[C@@H](O)[C@H](O)[C@H]6O)[C@@](C)(CO)C5CC[C@]43C)[C@@H]2C1 (stereo partly specified) | 9.82%
5 | CCCN1CCC(c2cccc(S(C)(=O)=O)c2)CC1 | -11.9%
6 | C=CC(C)(CC/C=C(\C)C(=O)OC)OC1OC(COC(=O)CC(C)(O)CC(=O)O)C(OC2OC(CO)C(O)C(O)C2O)C(O)C1O (stereo unspecified) | -11.5%
7 | C[C@@H]1O[C@@H](O[C@@H]2[C@@H](O)[C@H](O[C@@H]3[C@@H](O)[C@@H](O)[C@H](O[C@H]4[C@H](OC(=O)[C@]56CCC(C)(C)C[C@H]5C5=CCC7[C@@]8(C)C[C@H](O)[C@H](O[C@@H]9O[C@H](C(=O)O)[C@@H](O)[C@H](O)[C@H]9O)[C@@](C)(CO)C8[C@H](O)C[C@@]7(C)[C@]5(C)CC6)OC[C@H](O)[C@@H]4O)O[C@H]3C)OC[C@H]2O)[C@H](O)[C@H](O)[C@H]1O (stereo partly specified) | -0.763%
8 | CC1(C)CCCC2(C)C1C(O)C=C(CO)C2(O)CO (stereo unspecified) | -13.7%
9 | O=C(Nc1ccc(Cl)cc1F)c1ccccc1O | 8.59%
10 | C=C[C@H]1[C@H](O[C@@H]2O[C@H](CO)[C@@H](O)[C@H](O)[C@H]2O)OC=C(C(=O)OC)[C@H]1CC=O | -32.8%
11 | C=C1C[C@@]23CC[C@@H]4[C@](C)(C(=O)O)CCC[C@@]4(C)C2=CC[C@H]1C3 | 0.763%
12 | Cc1nc2sc(C(=O)NCc3ccncc3)c(N)c2c(C)c1Cl | 11%
13 | CC(=O)OC[C@]12[C@H](OC(C)=O)[C@H](OC(=O)c3ccccc3)[C@@H]3[C@@H](OC(C)=O)[C@]1(OC3(C)C)[C@H](C)C[C@H](OC(=O)c1ccccc1)[C@@H]2OC(=O)c1ccccc1 | -31.3%
14 | OC[C@H]1O[C@@H](OCCc2ccccc2)[C@H](O)[C@@H](O)[C@@H]1O | -2.29%
15 | CC(C)(O)C1CC=C(C(=O)OC[C@H]2O[C@@H](Oc3cc(C(=O)O)cc(O)c3O)[C@H](O)[C@@H](O)[C@@H]2O)CC1 (stereo partly specified) | -22.1%
16 | COc1cc(C(C)=O)c(OC)c2c1OC(C)(C)C=C2 | 6.25%

What follows are compounds tested against Aldehyde dehydrogenase, mitochondrial (Homo sapiens) (UniProt P05091) (assay: qHTS for Inhibitors of the Aldehyde Dehydrogenase Family (ALDH2) Primary screen (AID 2061308; note: nearly all actives have a fitted effect of over 55% in size)). Settings: ALDH2 enzyme inhibition qHTS, 1536-well; series mostly up to 56 µM.

Row | SMILES | Potency | activity change, negative = inhibition
17 | COc1cc(O)cc(C)c1C(=O)O[C@@H]1[C@H](O)[C@@H](CO)O[C@H]1n1ccc(=O)[nH]c1=O | inactive | 
18 | Cc1ccc(S(=O)(=O)N2CCC[C@H]2c2ccc(F)cc2)cc1 | inactive | 
19 | CCOc1cn(-c2ccc(F)cc2C)nc1C(=O)Nc1ccc(Oc2ccnc3cc(OC)c(OC)cc23)c(F)c1 | inactive | 
20 | COc1cc(C(C)=O)ccc1O[C@@H]1O[C@H](CO)[C@@H](O)[C@H](O)[C@H]1O | inactive | 
21 | C=C1[C@H](OC(C)=O)[C@H]2[C@@H](OC(=O)c3ccccc3)[C@@H](C)C[C@]2(O)[C@@H](OC(C)=O)[C@H](C)/C=C/C(C)(C)C(=O)[C@H](OC(C)=O)[C@H]1OC(C)=O | inactive | 
22 | O=S(=O)(Nc1ccc(C(O)(C(F)(F)F)C(F)(F)F)cc1)c1cccs1 | inactive | 
23 | O=C(/C=C/c1ccc(O)cc1)OCC1=CC2OC(=O)C3=CO[C@@H](O[C@@H]4O[C@H](CO)[C@@H](O)[C@H](O)[C@H]4O)[C@H]1[C@@H]32 (stereo partly specified) | inactive | 
24 | CO[C@@]12CC3[C@@H]([C@@H](O)[C@@H](OC(C)=O)C4[C@](C)(COC(C)=O)CCC[C@]34C)[C@@H](C)C1=CC(=O)O2 (stereo partly specified) | inactive | 
25 | CC1=C(C(=O)O)/C(=C\CO[C@@H]2O[C@H](CO)[C@@H](O)[C@H](O)[C@H]2O)C(OC(=O)/C=C\c2ccc(O)cc2)C1 (stereo partly specified) | inactive | 
26 | CC(=O)OC[C@]12[C@H](OC(C)=O)C(=O)[C@@H]3[C@@H](O)[C@@]14O[C@@]3(C)COC(=O)c1cccnc1[C@@H](C)[C@H](C)C(=O)O[C@@H]([C@H](O)[C@@H]2OC(C)=O)[C@]4(C)O | inactive | 
27 | C[C@@H]1O[C@@H](O[C@H]2[C@H](O)[C@@H](C(=O)O)O[C@@H](O[C@H]3CC[C@@]4(C)C(CC[C@]5(C)C4CC=C4C6CC(C)(C)CC[C@]6(C(=O)O)CC[C@]45C)C3(C)C)[C@@H]2O[C@@H]2OC[C@@H](O)[C@H](O)[C@H]2O)[C@H](O)[C@H](O)[C@H]1O (stereo partly specified) | inactive | 
28 | O=C(O)c1ccc(Nc2ncc3c(n2)-c2ccc(Cl)cc2C(c2c(F)cccc2F)=NC3)cc1 | inactive | 
29 | C/C(=C\C(=O)C(C)C1CCC2C3=C(CCC21C)C1(C)CCC(=O)C(C)(C)C1(O)CC3)C(C)(C)O (stereo unspecified) | inactive | 
30 | CN1[C@@H]2CC[C@H]1CC(NC(=O)n1c(=O)[nH]c3ccccc31)C2 (stereo partly specified) | inactive | 
31 | CC(=O)OC1C(O)/C(C)=C\C2C(OC(=O)c3ccccc3)C(C)CC2(OC(C)=O)C(OC(C)=O)C(C)/C=C/C(C)(C)C1OC(C)=O (stereo unspecified) | inactive | 
32 | COC(=O)C12CCC(C)C(C)C1C1=CCC3C4(C)CCC(OC(C)=O)C(C)(C)C4CCC3(C)C1(C)CC2 (stereo unspecified) | inactive | 
33 | COc1ccc(CC(=O)NCc2ccccc2-c2ccccc2C(=O)NCCc2cccnc2)cc1 | inactive | 
34 | CC1(C)CCCC2(C)C1CC=C1C(=O)OC(O)C12O (stereo unspecified) | inactive | 
35 | CC1(C)CC[C@]2(C(=O)O)CC[C@]3(C)C(=CCC4[C@@]5(C)CC[C@H](O[C@H]6O[C@H](C(=O)O)[C@@H](O)[C@H](O[C@@H]7O[C@H](CO)[C@H](O)[C@H](O)[C@H]7O)[C@H]6O)C(C)(C)C5CC[C@]43C)[C@@H]2C1 (stereo partly specified) | inactive | 
36 | CC[C@H]1OC(=O)[C@H](C)[C@@H](O[C@H]2C[C@@](C)(OC)[C@@H](O)[C@H](C)O2)[C@H](C)[C@@H](O[C@H]2O[C@H](C)C[C@H](N(C)C)[C@H]2O)[C@](C)(O)C[C@@H](C)C(=O)[C@H](C)[C@@H](O)[C@]1(C)O | inactive | 

Row | SMILES | Potency | activity change, negative = inhibition
37 | OC1COC(OCC2OC(OCCc3ccccc3)C(O)C(O)C2O)C(O)C1O (stereo unspecified) | inactive | 
38 | C=C1CC[C@@H]2[C@@](C)(CO[C@@H]3O[C@H](CO)C(O)[C@H](O)C3O)[C@H](O)CC[C@@]2(C)[C@@H]1CC/C(C)=C/CO (stereo partly specified) | inactive | 
39 | CC(/C=C/[C@]1(O)[C@@]2(C)CO[C@@]1(C)C[C@@H](O)C2)=C\C(=O)O[C@@H]1O[C@H](CO)[C@@H](O)[C@H](O)[C@H]1O | inactive | 
40 | CC/C=C(\C(=O)N[C@@H]1C(=O)N2C(C(=O)OCOC(=O)C(C)(C)C)=C(COC(N)=O)CS[C@H]12)c1csc(N)n1 | inactive | 
41 | CC(C)S(=O)(=O)NC[C@H](C)c1ccc(NC(=O)c2cc(F)cc(F)c2)cc1 | inactive | 
42 | N[C@H]1CN(c2c(F)cc3c(=O)c(C(=O)O)cn(C4C[C@@H]4F)c3c2Cl)CC12CC2 (stereo partly specified) | inactive | 
43 | CC(O)(CC(=O)O)CC(=O)OCc1ccc(O[C@@H]2O[C@H](CO)[C@@H](O)[C@H](O)[C@H]2O)cc1 (stereo partly specified) | inactive | 
44 | CC1(C)CC[C@]2(C(=O)O)CC[C@]3(C)C(=CCC4[C@@]5(C)CC[C@H](O[C@@H]6O[C@H](CO)[C@@H](O)[C@H](O)[C@H]6O[C@@H]6O[C@H](CO)[C@@H](O)[C@H](O)[C@H]6O)[C@@](C)(CO)C5CC[C@]43C)[C@@H]2C1 (stereo partly specified) | inactive | 
45 | CCCN1CCC(c2cccc(S(C)(=O)=O)c2)CC1 | inactive | 
46 | C=CC(C)(CC/C=C(\C)C(=O)OC)OC1OC(COC(=O)CC(C)(O)CC(=O)O)C(OC2OC(CO)C(O)C(O)C2O)C(O)C1O (stereo unspecified) | inactive | 
47 | C[C@@H]1O[C@@H](O[C@@H]2[C@@H](O)[C@H](O[C@@H]3[C@@H](O)[C@@H](O)[C@H](O[C@H]4[C@H](OC(=O)[C@]56CCC(C)(C)C[C@H]5C5=CCC7[C@@]8(C)C[C@H](O)[C@H](O[C@@H]9O[C@H](C(=O)O)[C@@H](O)[C@H](O)[C@H]9O)[C@@](C)(CO)C8[C@H](O)C[C@@]7(C)[C@]5(C)CC6)OC[C@H](O)[C@@H]4O)O[C@H]3C)OC[C@H]2O)[C@H](O)[C@H](O)[C@H]1O (stereo partly specified) |  | 10.8% [at 11.2 µM]
48 | CC1(C)CCCC2(C)C1C(O)C=C(CO)C2(O)CO (stereo unspecified) | inactive | 
49 | O=C(Nc1ccc(Cl)cc1F)c1ccccc1O | inactive | 
50 | C=C[C@H]1[C@H](O[C@@H]2O[C@H](CO)[C@@H](O)[C@H](O)[C@H]2O)OC=C(C(=O)OC)[C@H]1CC=O | inactive | 
51 | C=C1C[C@@]23CC[C@@H]4[C@](C)(C(=O)O)CCC[C@@]4(C)C2=CC[C@H]1C3 | inactive | 
52 | Cc1nc2sc(C(=O)NCc3ccncc3)c(N)c2c(C)c1Cl | inactive | 
53 | CC(=O)OC[C@]12[C@H](OC(C)=O)[C@H](OC(=O)c3ccccc3)[C@@H]3[C@@H](OC(C)=O)[C@]1(OC3(C)C)[C@H](C)C[C@H](OC(=O)c1ccccc1)[C@@H]2OC(=O)c1ccccc1 | inactive | 
54 | OC[C@H]1O[C@@H](OCCc2ccccc2)[C@H](O)[C@@H](O)[C@@H]1O | inactive | 
55 | CC(C)(O)C1CC=C(C(=O)OC[C@H]2O[C@@H](Oc3cc(C(=O)O)cc(O)c3O)[C@H](O)[C@@H](O)[C@@H]2O)CC1 (stereo partly specified) | inactive | 
56 | COc1cc(C(C)=O)c(OC)c2c1OC(C)(C)C=C2 | inactive | 

From PubChem BioAssay (NCATS)
